# Test results: the supplement of paper PMC9023506
# Where a name gives a salt, the structure may show the parent alone.
# System: Danio rerio larvae (5 dpf)
# Experiment: activity during period 15 (no stimuli), difference vs DMSO (percentage points (treated minus DMSO)); higher = more of the behaviour than the DMSO vehicle control
# Conditions: 10 µM; exposure time: 3 h pre-incubation + 3 h imaging
# Protocol: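 5-dpf wild-type zebrafish larvae were imaged in 96-well plates. They were treated with 190 Tocris FDA-approved drugs at 10 µM (1 µl/ml DMSO) for 3 h before and 3 h during imaging at 28.5 °C, 48 larvae per drug. Automated image analysis gave % time moving and optomotor responses. Values are drug group mean minus DMSO vehicle mean (n=844), in percentage points, for 10 behaviours.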
row,Structure (SMILES),activity during period 15
1,CCOC(=O)N1CCC(=C2c3ccc(Cl)cc3CCc3cccnc32)CC1 [Loratidine],-25
2,Brc1c(NC2=NCCN2)ccc2nccnc12,-19.4
3,CC(C)(C(=O)c1cccnc1)c1cccnc1 [Metyrapone],-7.26
4,O=C(Nc1c(Cl)cncc1Cl)c1ccc(OC(F)F)c(OCC2CC2)c1 [Roflumilast],-9.33
5,CC(=O)Oc1cc2c(s1)CCN(C(C(=O)C1CC1)c1ccccc1F)C2 (stereo not given) [Prasugrel],11.8
6,CN(C)CC/C=C1/c2ccccc2COc2ccc(CC(=O)O)cc21 [Olopatadine hydrochloride],-6.62
7,CN(C)CCC[C@@]1(c2ccc(F)cc2)OCc2cc(C#N)ccc21 [Escitalopram oxalate],-18.3
8,OC(c1cc(C(F)(F)F)nc2c(C(F)(F)F)cccc12)C1CCCCN1 (stereo not given) [Mefloquine hydrochloride],-1.13
9,COC(c1ccccc1)(c1ccccc1)[C@H](Oc1nc(C)cc(C)n1)C(=O)O [Ambrisentan],-4.72
10,CCCc1nn(C)c2c(=O)[nH]c(-c3cc(S(=O)(=O)N4CCN(C)CC4)ccc3OCC)nc12 [Sildenafil citrate],-20.2
11,CCCc1nc2c(C)cc(-c3nc4ccccc4n3C)cc2n1Cc1ccc(-c2ccccc2C(=O)O)cc1 [Telmisartan],-7.63
12,Cn1cnc([N+](=O)[O-])c1Sc1ncnc2[nH]cnc12 [Azathioprine],8.85
13,CCCc1nc(C(C)(C)O)c(C(=O)O)n1Cc1ccc(-c2ccccc2-c2nnn[nH]2)cc1 [Olmesartan],4.45
14,NC(=O)OCC(COC(N)=O)c1ccccc1 [Felbamate],0.376
15,CC(C)N(CCCCOCC(=O)NS(C)(=O)=O)c1cnc(-c2ccccc2)c(-c2ccccc2)n1 [Selexipag],6.35
16,CC(=O)Oc1ccccc1C(=O)O [Aspirin],-1.19
17,CC#C[C@]1(O)CC[C@H]2[C@@H]3CCC4=CC(=O)CCC4=C3[C@@H](c3ccc(N(C)C)cc3)C[C@@]21C [Mifepristone],-2.26
18,CC(C)C(=O)OCC(=O)[C@@]12O[C@H](C3CCCCC3)O[C@@H]1C[C@H]1[C@@H]3CCC4=CC(=O)C=C[C@]4(C)[C@H]3[C@@H](O)C[C@@]12C [Ciclesonide],-5.84
19,Nc1cc(N2CCCCC2)nc(N)[n+]1[O-] [Minoxidil],6.89
20,CCOc1cc(CC(=O)N[C@@H](CC(C)C)c2ccccc2N2CCCCC2)ccc1C(=O)O [Repaglinide],-1.47

row,Structure (SMILES),activity during period 15
1,COc1cc(N)c(Cl)cc1C(=O)NC1CCN(CCCOc2ccc(F)cc2)CC1OC (stereo not given) [Cisapride],-0.757
2,O=C1CCc2ccc(OCCCCN3CCN(c4cccc(Cl)c4Cl)CC3)cc2N1 [Aripiprazole],4.18
3,C[C@H]1O[C@H](O[C@H]2[C@H](O)[C@@H](O)[C@@H](O[C@H]3[C@H](O)[C@@H](O)C(O)O[C@@H]3CO)O[C@@H]2CO)[C@H](O)[C@@H](O)[C@@H]1N[C@H]1C=C(CO)[C@@H](O)[C@H](O)[C@H]1O (stereo not given in full) [Acarbose],1.42
4,O=C(O[C@@H]1C[C@@H]2C[C@H]3C[C@H](C1)N2CC3=O)c1c[nH]c2ccccc12 [Dolasetron mesylate],-1.51
5,CCCCC1=NC2(CCCC2)C(=O)N1Cc1ccc(-c2ccccc2-c2nnn[nH]2)cc1 [Irbesartan],5.68
6,CCOc1ccccc1OCCN[C@H](C)Cc1ccc(OC)c(S(N)(=O)=O)c1 [Tamsulosin hydrochloride],2.6
7,OCCN(CCO)c1nc(N2CCCCC2)c2nc(N(CCO)CCO)nc(N3CCCCC3)c2n1 [Dipyridamole],-5.46
8,OCCN1C[C@H](O)[C@@H](O)[C@H](O)[C@H]1CO [Miglitol],-4.45
9,C[C@H]1C[C@@H]2[C@H]([C@@H](O)C[C@@]3(C)[C@H]2CC[C@]3(O)C(=O)CO)[C@@]2(C)C=CC(=O)C=C12 [Methylprednisolone],-4.72
10,C[C@]12CC[C@@H]3c4ccc(O)cc4C[C@@H](CCCCCCCCC[S+]([O-])CCCC(F)(F)C(F)(F)F)[C@H]3[C@@H]1CC[C@@H]2O (stereo not given in full),4.53
11,CCOC(=O)C1=C(COCCN)NC(C)=C(C(=O)OC)C1c1ccccc1Cl (stereo not given) [Amlodipine besylate],3.16
12,CC(C)(C(=O)O)c1ccc(C(O)CCCN2CCC(C(O)(c3ccccc3)c3ccccc3)CC2)cc1 (stereo not given) [Fexofenadine hydrochloride],1.68
13,C[C@@H]1C[C@H]2[C@@H]3CCC4=CC(=O)C=C[C@]4(C)[C@@]3(F)[C@@H](O)C[C@]2(C)[C@@]1(O)C(=O)CO [Dexamethasone],2.91
14,C#C[C@]1(O)CC[C@H]2[C@@H]3CCC4=CC(=O)CC[C@@H]4[C@H]3CC[C@@]21CC [Levonorgestrel],-6.07
15,C=CC(=O)N1CCC[C@@H](n2nc(-c3ccc(Oc4ccccc4)cc3)c3c(N)ncnc32)C1 [Ibrutinib],-4.55
16,Nc1cccc2c1CN(C1CCC(=O)NC1=O)C2=O (stereo not given) [Lenalidomide],4.34
17,Cc1cc(C2CCCCC2)n(O)c(=O)c1 [Ciclopirox],10.7
18,CCN(CC)CCNC(=O)c1c(C)[nH]c(/C=C2\C(=O)Nc3ccc(F)cc32)c1C [Sunitinib malate],-14.6
19,CN(C)C(=N)NC(=N)N [Metformin hydrochloride],-4.35
20,CN(CCOc1ccc(CC2SC(=O)NC2=O)cc1)c1ccccn1 (stereo not given) [Rosiglitazone],7.42
